Measurements: the supplement of paper PMC6411743
± gives the standard deviation of the averaged measurements. Of roughly 5,400 targets only a part is listed; those with the largest changes were picked by preference.

These targets were tested with Nc1nc2c(ncn2[C@@H]2O[C@H](COP(=O)(O)OP(=O)(O)OP(=O)(O)O)[C@@H](O)[C@H]2O)c(=O)[nH]1 [guanosine triphosphate] (assay: NP40-soluble protein abundance relative to vehicle (solubility fold change) (ratio); higher = more soluble protein in presence of GTP). Details: concentration: 1mM.
Outline: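 In three independent experiments, Jurkat crude lysate made by Dounce homogenisation was treated for 10 min at room temperature and then 3 min at 37 °C with eight concentrations ranging from 0.1 to 10 mM. It was then solubilised with 0.8% NP40 plus benzonase for 60 min at 4 °C and ultracentrifuged. The supernatant was TMT-labelled for LC-MS/MS, and each value is the fold change against the detergent-processed vehicle for the same replicate, using vsn-normalised intensities.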

UniProt Q5JTZ9, sequence (Q5JTZ9 whole entry): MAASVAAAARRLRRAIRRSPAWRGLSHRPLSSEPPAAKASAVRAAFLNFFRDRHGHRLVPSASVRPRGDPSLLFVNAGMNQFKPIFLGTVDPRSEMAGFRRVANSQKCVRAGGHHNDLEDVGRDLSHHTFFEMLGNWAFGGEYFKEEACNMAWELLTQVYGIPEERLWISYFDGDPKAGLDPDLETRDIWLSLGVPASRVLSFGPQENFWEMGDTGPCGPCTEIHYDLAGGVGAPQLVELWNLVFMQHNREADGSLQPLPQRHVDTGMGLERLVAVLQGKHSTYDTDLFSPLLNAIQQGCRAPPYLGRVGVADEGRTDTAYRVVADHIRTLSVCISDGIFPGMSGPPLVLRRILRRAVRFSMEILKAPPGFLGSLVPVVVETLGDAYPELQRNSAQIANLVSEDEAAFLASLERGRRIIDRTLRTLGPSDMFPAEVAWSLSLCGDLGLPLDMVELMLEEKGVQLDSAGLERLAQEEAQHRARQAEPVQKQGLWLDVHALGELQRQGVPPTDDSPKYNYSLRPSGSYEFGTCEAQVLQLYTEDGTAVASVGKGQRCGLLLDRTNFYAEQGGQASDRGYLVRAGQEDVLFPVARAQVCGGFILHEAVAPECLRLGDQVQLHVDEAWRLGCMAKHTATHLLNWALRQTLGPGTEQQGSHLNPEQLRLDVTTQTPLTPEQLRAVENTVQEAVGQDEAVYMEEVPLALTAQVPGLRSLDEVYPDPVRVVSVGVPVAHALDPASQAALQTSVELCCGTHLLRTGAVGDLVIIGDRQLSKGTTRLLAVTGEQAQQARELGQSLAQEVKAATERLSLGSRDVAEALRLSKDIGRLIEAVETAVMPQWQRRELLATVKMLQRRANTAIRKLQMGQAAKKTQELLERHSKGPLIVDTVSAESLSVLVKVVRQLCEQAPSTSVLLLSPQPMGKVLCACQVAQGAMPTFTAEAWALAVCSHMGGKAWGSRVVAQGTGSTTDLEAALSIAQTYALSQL
UniProt Q15024, sequence (Q15024 whole entry): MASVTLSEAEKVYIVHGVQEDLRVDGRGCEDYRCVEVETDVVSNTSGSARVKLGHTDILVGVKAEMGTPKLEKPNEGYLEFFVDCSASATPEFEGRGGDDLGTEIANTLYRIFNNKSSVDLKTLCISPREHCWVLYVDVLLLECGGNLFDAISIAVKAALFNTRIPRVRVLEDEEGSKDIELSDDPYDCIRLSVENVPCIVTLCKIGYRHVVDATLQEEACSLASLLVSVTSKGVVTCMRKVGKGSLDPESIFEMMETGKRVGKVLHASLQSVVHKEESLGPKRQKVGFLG
UniProt Q86Y37, sequence (Q86Y37 whole entry): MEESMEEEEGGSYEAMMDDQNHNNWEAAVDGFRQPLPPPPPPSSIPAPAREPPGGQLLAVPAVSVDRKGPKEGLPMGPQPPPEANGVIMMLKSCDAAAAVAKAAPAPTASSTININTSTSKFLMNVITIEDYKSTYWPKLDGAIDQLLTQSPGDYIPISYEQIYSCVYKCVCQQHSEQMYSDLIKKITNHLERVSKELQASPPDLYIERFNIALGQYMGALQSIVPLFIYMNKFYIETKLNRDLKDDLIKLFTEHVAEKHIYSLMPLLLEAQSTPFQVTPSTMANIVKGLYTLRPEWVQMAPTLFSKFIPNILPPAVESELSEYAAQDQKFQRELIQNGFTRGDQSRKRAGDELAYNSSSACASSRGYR
UniProt Q8TC12, sequence (Q8TC12 whole entry): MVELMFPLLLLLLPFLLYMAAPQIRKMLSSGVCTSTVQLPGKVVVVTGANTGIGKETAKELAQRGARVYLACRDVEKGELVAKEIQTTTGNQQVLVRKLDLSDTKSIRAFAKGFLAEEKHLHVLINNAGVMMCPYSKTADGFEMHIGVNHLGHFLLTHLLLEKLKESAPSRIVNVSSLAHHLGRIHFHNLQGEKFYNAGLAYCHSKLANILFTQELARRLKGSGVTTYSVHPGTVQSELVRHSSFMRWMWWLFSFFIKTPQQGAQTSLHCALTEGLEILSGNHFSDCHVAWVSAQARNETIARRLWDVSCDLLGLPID
UniProt Q13496, sequence (Q13496 whole entry): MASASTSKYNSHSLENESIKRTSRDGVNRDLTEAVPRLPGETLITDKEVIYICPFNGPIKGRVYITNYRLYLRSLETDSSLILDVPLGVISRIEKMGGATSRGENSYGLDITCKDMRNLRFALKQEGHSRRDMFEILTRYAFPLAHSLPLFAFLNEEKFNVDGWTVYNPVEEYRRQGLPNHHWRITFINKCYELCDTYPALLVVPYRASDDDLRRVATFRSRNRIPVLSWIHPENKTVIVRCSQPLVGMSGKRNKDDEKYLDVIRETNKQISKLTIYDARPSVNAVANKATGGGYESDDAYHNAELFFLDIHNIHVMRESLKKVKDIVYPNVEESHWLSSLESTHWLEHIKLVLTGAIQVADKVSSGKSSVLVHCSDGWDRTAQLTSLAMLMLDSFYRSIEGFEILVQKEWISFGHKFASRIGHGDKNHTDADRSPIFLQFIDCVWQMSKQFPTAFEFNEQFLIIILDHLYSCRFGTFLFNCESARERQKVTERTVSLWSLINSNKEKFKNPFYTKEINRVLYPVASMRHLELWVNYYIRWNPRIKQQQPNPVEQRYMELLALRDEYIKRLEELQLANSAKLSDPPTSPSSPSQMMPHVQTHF
UniProt Q14974, sequence (Q14974 whole entry): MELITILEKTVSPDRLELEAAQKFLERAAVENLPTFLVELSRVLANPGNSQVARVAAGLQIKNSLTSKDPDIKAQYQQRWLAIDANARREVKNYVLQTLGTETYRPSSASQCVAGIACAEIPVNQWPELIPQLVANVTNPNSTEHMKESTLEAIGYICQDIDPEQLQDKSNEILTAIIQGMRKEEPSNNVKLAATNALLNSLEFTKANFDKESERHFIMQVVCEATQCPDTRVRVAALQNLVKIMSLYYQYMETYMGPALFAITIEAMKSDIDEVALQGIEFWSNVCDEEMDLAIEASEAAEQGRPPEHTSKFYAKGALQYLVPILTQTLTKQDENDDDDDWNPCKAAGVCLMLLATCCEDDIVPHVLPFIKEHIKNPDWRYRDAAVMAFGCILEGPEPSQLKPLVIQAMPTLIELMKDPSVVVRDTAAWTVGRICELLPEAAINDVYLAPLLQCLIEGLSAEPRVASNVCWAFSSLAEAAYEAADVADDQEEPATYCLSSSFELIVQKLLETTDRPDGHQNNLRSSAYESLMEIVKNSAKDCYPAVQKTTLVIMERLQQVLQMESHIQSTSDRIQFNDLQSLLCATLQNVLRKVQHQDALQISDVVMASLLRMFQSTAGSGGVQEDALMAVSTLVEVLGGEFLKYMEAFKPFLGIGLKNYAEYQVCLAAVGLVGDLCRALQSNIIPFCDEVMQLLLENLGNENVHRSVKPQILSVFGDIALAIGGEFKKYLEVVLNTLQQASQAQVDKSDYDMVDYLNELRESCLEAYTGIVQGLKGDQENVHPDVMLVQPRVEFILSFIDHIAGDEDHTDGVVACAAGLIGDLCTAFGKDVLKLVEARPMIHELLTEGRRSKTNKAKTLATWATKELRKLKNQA
UniProt Q10567, sequence (Q10567 whole entry): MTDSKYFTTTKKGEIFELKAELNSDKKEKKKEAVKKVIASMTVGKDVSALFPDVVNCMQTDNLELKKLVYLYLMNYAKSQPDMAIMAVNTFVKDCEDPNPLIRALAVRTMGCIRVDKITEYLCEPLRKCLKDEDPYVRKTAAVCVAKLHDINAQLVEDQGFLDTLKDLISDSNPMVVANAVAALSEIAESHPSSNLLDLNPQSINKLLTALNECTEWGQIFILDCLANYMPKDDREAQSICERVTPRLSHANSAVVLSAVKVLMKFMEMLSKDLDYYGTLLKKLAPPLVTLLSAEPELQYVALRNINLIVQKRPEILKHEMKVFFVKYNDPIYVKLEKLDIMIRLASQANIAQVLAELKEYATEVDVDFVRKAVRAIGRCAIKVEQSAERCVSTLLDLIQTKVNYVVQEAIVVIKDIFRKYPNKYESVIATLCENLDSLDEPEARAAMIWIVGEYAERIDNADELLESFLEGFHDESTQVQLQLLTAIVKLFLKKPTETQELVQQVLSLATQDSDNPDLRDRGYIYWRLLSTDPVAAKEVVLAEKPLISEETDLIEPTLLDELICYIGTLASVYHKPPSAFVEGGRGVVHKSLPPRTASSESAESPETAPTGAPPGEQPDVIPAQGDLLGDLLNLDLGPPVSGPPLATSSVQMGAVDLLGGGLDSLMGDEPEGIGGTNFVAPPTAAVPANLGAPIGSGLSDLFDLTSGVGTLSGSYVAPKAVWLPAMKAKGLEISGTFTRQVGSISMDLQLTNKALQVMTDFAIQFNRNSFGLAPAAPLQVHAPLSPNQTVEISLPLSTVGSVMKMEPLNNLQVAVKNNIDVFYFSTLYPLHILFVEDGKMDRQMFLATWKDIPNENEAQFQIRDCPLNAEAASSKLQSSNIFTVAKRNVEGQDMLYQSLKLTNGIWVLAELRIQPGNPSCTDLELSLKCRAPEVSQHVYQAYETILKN
UniProt Q86W42, sequence (Q86W42 whole entry): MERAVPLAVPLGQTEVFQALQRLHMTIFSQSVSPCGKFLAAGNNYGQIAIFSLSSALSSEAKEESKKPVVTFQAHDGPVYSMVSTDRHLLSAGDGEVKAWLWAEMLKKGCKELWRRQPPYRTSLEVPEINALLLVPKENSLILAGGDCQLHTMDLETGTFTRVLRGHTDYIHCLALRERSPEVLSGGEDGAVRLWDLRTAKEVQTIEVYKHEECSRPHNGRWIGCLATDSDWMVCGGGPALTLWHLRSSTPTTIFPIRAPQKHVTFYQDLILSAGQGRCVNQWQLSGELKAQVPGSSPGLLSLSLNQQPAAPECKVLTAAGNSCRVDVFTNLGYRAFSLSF
UniProt Q16864, sequence (Q16864 whole entry): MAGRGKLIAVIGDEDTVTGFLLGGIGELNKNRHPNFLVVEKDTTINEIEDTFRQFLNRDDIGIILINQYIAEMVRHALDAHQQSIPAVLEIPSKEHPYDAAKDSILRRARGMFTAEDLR

Target	NP40-soluble protein abundance
UniProt P55072	0.999 ± 0.073
YRDC (UniProt Q86U90)	0.949 ± 0.027
UniProt Q86U86|Q86U86-8|Q86U86-2|Q86U86-4|Q86U86-5|Q86U86-7|Q86U86-9	1.21 ± 0.092
UniProt Q5K651|C9JKF1	0.998 ± 0.025
UniProt Q7Z3B4|Q7Z3B4-3	1 ± 0.038
UniProt Q16630|Q16630-2	1.95 ± 0.22
AARS2 (UniProt Q5JTZ9)	0.989 ± 0.052
UniProt Q10567|Q10567-2|Q10567-3	0.956 ± 0.054
UniProt Q12872|Q12872-2	1.17 ± 0.014
PSMD2 (UniProt Q13200)	1.01 ± 0.13
UniProt Q86Y37|Q86Y37-4	0.9527 ± 0.0029
UniProt Q16864|Q16864-2	1.032 ± 0.01
LEMD2 (UniProt Q8NC56)	1.32 ± 0.076
UniProt Q13428|Q13428-3|Q13428-4|Q13428-7	1.09 ± 0.12
DHX9 (UniProt Q08211)	1.06 ± 0.17
THOC7 (UniProt Q6I9Y2)	1.6 ± 0.23
DDX1 (UniProt Q92499)	0.941 ± 0.027
EDC4 (UniProt Q6P2E9)	1.01 ± 0.045
P86790|P86791 (UniProt P86791+P86790)	1.03 ± 0.063
RAB8A (UniProt P61006)	0.903 ± 0.041

Target	NP40-soluble protein abundance
MBLAC2 (UniProt Q68D91)	1 ± 0.11
SNW1 (UniProt Q13573)	0.97 ± 0.028
UniProt Q13427|E9PG73	1.18 ± 0.13
UniProt Q63HQ0	0.951 ± 0.099
MLKL (UniProt Q8NB16)	0.896 ± 0.062
UniProt P62277	1.03 ± 0.22
EXOSC7 (UniProt Q15024)	1.06 ± 0.086
CCDC25 (UniProt Q86WR0)	0.892 ± 0.051
UniProt P60228	1.05 ± 0.098
UniProt Q86W42|Q86W42-2	1.46 ± 0.27
UniProt Q6UXH1|Q6UXH1-4|Q6UXH1-5|Q6UXH1-6	1.03 ± 0.09
UniProt Q14103-3|D6RF44|Q14103-4	0.943 ± 0.085
MTM1 (UniProt Q13496)	0.961 ± 0.043
UniProt Q7KZN9|Q7KZN9-2	0.98 ± 0.035
KPNB1 (UniProt Q14974)	1.01 ± 0.035
RDH11 (UniProt Q8TC12)	0.911 ± 0.034
TWF2 (UniProt Q6IBS0)	1.02 ± 0.017
PDCD6IP (UniProt Q8WUM4)	0.943 ± 0.061
UniProt Q14444|Q14444-2	1.06 ± 0.07
